From PubChem BioAssay AID687001 (Broad Institute, 2013) come the findings set out here.

Each structure is given as a SMILES string. Entries with a potency or affinity are not part of this list. Active and inactive are the calls of the source.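 Rule for the calls: active = signal-lowering compounds whose fitted half-maximal concentration is at or below twice the top tested dose in every run; inconclusive = runs disagree, flat 30 to 70% inhibition, or poor curve fit; inactive = the rest.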

Protein S100-A4 (Homo sapiens), sequence (P26447 whole entry, looked up): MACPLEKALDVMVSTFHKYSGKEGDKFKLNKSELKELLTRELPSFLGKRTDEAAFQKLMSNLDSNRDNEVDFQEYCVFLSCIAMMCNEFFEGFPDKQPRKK

This assay concerns the target Protein S100-A4 (Homo sapiens) (UniProt P26447). Description: S100A4-myosin IIA binding inhibitor potency, dose response, biochemical, fluorescence polarization, cherry-picked hits (AID 687001). Particulars: FP, S100A4/TAMRA-myosin IIA peptide binding; series mostly up to 11 µM. For orientation: Fluorescence polarisation rises when a labelled molecule tumbles more slowly, as on binding a larger partner.
With `CCNC(=O)[C@H]1N[C@H]2c3ccc(-c4cccc(C(=O)N(C)C)c4)c(=O)n3C[C@H]2[C@@H]1CO`, the outcome was inactive. As for `C[C@@H]1CCCCO[C@@H](CN(C)S(=O)(=O)c2cn(C)cn2)[C@H](C)CN([C@@H](C)CO)C(=O)c2cc(NC(=O)C3CCCCC3)ccc2O1`, the entry is “inactive”. Next, `O=C1[C@H]2[C@@H](c3ccc(F)cc3)N3C(=O)N(c4cccc(Br)c4)C(=O)[C@@]3(Cc3ccccc3)[C@H]2C(=O)N1C1CCCCC1`: “inactive”.

Regarding `O=C(CN(Cc1ccco1)C(=O)c1cccc(F)c1)Nc1ccccc1C(F)(F)F`, the molecule was called inactive. Regarding `COCCNC(=O)C1CCCN(Cc2ccc(C(C)C)cc2)CC1` (centres undefined), the molecule was called inactive. As for `CN(C)C(=O)C[C@@H]1C=C[C@H](NC(=O)Nc2cccc(F)c2)[C@@H](CO)O1`, the entry is “inactive”. `COC(=O)C(c1ccccc1)C(CC(=O)c1ccccc1)c1ccccc1` (centres undefined): the outcome was inactive. Next, `CC(OCCN(C)C)C(=O)C12CC3CC(CC(C3)C1)C2` (centres undefined): “inactive”; `CCOCCn1ccc2c(OCC(=O)Nc3ccccc3OC)cccc2c1=O`: “inactive”; `CCN(CC(=O)Nc1c(F)cccc1F)C(=O)CNC(=O)c1cccs1`: “inactive”. Turning to `O=C(COC(=O)/C=C/c1ccc(Br)o1)Nc1ccc2[nH]c(=O)[nH]c2c1`, the result was inactive. Next, `COc1ccc(Cl)cc1NC(=O)CN(C)C(=O)CCCc1c[nH]c2ccccc12`: “inactive”. `C[C@H](CO)N1C[C@H](C)[C@H](CN(C)Cc2ccccc2)Oc2c(NC(=O)CCCCCC(=O)Nc3ccccc3N)cccc2C1=O`: the outcome was inactive.

For the molecule `Cc1ccc(S(=O)(=O)NCCC(=O)NCc2ccccn2)cc1`, the outcome was inactive. As for `COc1ccc(-c2ccc3c(c2)[C@@H]2[C@@H](CCN2C(=O)NC2CCCC2)[C@H](CO)N3C)cc1`, the entry is “inactive”; as for `CC(C)NC(=O)Nc1ccc2c(c1)C(=O)N([C@@H](C)CO)C[C@H](C)[C@H](CN(C)C(=O)c1ccncc1)OCCCC[C@H](C)O2`, “inactive”; as for `C[C@@H]1CN([C@H](C)CO)C(=O)c2cc(NS(=O)(=O)c3ccc(Cl)cc3)ccc2O[C@@H](C)CCCCO[C@H]1CN(C)Cc1ccc(Cl)c(Cl)c1`, “inactive”.

With `NC(=O)c1ccsc1NC(=O)c1ccco1`, the call was inactive. Consider `O=C(CSc1ncnc2c1nnn2Cc1ccc(F)cc1)NCC1CCCO1` (centres undefined), for which the molecule was called inactive. Take `C[C@H]1CN([C@@H](C)CO)C(=O)c2cccc(NC(=O)C3CC3)c2O[C@@H]1CN(C)Cc1ccc2c(c1)OCO2`: the molecule was called inactive.

With `CN1c2ccc(C3=CCCCC3)cc2[C@@H]2[C@@H](CCN2C(=O)C2CC2)[C@H]1CO`, the result was inactive. Next, `Cc1ccc2c(nc3s/c(=C\c4ccc(-c5ccccc5C(=O)O)o4)c(=O)n32)c1C`: “inactive”. Next, `CCCC(=O)Nc1ccc2c(c1)OC[C@@H](C)N(Cc1ccncc1)C[C@H](C)[C@H](OC)CN(C)C2=O`: “inactive”. As for `CC(C)C(=O)Nc1ccc2c(c1)C(=O)N(C)[C@H]1CC[C@H](CC(=O)Nc3cccc(F)c3)O[C@@H]1CO2`, the entry is “inactive”. As for `Cc1ccc(NC(=S)N(C)C)cc1C`, the molecule was called inactive.

For `O=C(COC(=O)C1CC1)NCCc1ccccc1`, the outcome was inactive. For `CCC(=O)N1CCC(C)(C(=O)NCc2ccc(F)cc2)C1` (centres undefined), the call was inactive. Next, `CC(C)NC(=O)N(C)C[C@@H]1Oc2ccc(NS(=O)(=O)c3ccccc3)cc2C(=O)N([C@H](C)CO)C[C@@H]1C`: “inactive”. Next, `COc1ccc(N2CC(C(=O)Nc3ccccc3N3CCCC3)CC2=O)c(OC)c1` (centres undefined): “inactive”; `COCCn1c(SCC(=O)Nc2ccc(NC(C)=O)cc2)nc2ccccc2c1=O`: “inactive”; `COc1ccc(-c2cnc(SCCNC(=O)c3ccc4c(c3)OCO4)[nH]2)cc1`: “inactive”.

Turning to `CN(C(=O)COC(=O)/C=C/c1ccc2c(c1)OCO2)c1c(N)n(Cc2ccccc2)c(=O)[nH]c1=O`, the molecule was called inactive. With `Cc1cc(Cl)nc(-n2nc(C)cc2C)n1`, the result was inactive. Next, `C[C@@H]1CCCCO[C@@H](CN(C)S(=O)(=O)c2ccccc2)[C@@H](C)CN([C@@H](C)CO)C(=O)c2cc(NC(=O)CCCN(C)C)ccc2O1`: “inactive”; `CCS(=O)(=O)c1nc(S(=O)(=O)c2ccc(C)cc2)c(NCCCN2CCCC2=O)s1`: “inactive”. In the case of `Cc1cccc2sc(NC(=O)C3CCN(C(=O)c4ccco4)CC3)nc12`, the molecule was classed as inactive. As for `COC(=O)C1=C(C)N(C)C(=O)NC1c1cc(Cl)c(O)c(OC)c1` (centres undefined), the call was inactive. As for `CCOC(=O)C1=C(c2ccccc2)NC(=O)NC1c1cc(OC)c(OC)c(OC)c1` (centres undefined), the result was inactive. Turning to `Cc1ccc(C2CC(=O)NC(SCCC(C)C)=C2C#N)cc1` (centres undefined), the outcome was inactive.
